Laboratory results: the supplement of paper PMC12645437, “Orthogonal IMiD-Degron Pairs Induce Selective Protein Degradation in Cells” (ACS Chemical Biology, 2025)
In all, about 8,300 sequences were measured (“log2 fold change of degron read counts, EGFP-low vs EGFP+ sorted cells (limma voom), compound-induced degradation”: median about -1.1, highest 2% from about 3.2 on). The sample as a whole holds a higher share of the highest values than the screen did.

T1: CRBN, Q96SW2
T1 chain: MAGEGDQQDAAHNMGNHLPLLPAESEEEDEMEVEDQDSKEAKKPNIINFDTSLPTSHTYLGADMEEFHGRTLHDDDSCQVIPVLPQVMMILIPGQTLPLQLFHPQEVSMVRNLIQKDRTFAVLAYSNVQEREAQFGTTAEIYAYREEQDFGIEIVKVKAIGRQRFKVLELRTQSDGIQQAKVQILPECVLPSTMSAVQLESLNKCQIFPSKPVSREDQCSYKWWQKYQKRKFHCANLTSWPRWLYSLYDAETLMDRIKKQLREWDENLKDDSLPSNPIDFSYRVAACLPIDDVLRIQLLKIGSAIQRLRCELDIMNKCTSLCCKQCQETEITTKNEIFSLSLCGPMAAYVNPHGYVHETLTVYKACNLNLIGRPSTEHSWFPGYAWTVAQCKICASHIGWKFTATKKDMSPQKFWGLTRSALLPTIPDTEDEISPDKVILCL


Target: T1, CRBN, Q96SW2
Assay: log2 fold change of degron read counts, EGFP-low vs EGFP+ sorted cells (limma voom), compound-induced degradation; higher = more compound-induced degradation of the degron-EGFP fusion; degrons are variants of IKZF1/3 zinc finger 2; compound dose not given here
Conditions: Jurkat, 18 h
Procedure: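 Pooled library of 8380 IKZF3 ZF2 degron mutants (positions 146-167 varied within the IKZF3 130-189 degron; only the varied core is printed, flanks not printed) fused to EGFP with IRES-mCherry, lentivirally expressed in Jurkat cells. mCherry+ cells were treated with one IMiD compound for 18 h (dose not stated) and FACS-sorted into EGFP-low and EGFP+ populations. Degron sequences were counted by NGS, and log2FC (EGFP-low vs EGFP+) was estimated by limma voom over 3 biological replicates.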

[1] = compound: compound 19 (5-tert-butyl-thalidomide)
[2] = compound: compound 22 (5-morpholino-thalidomide)
[3] = compound: compound 33 (diphenyl IMiD analogue)
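Further: pooled lentiviral library of zinc finger degron-EGFP fusions in mCherry-positive Jurkat cells, FACS-sorted after compound exposure, with degron abundance counted by next-generation sequencing.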

| Sequence | log2 fold change of degron read counts [1] | log2 fold change of degron read counts [2] | log2 fold change of degron read counts [3] | log2 fold change of degron read counts (compound: thalidomide) |
| --- | --- | --- | --- | --- |
| FDCDQCGAEFTQKGNLLRHIKL [46F_47D_49D_50Q_52G_53A_54E_55F_67L_, Q9UKT9] | -3.44 | -3.7 | -3.04 | -3.25 |
| FVCEVCGAFFTQKGNLLRHIKL [46F_47V_49E_50V_52G_53A_54F_55F_67L_, Q9UKT9] | -0.979 | -0.472 | 1.09 | 0.698 |
| FDCPQCGAMFTQKGNLLRHIKL [46F_47D_49P_50Q_52G_53A_54M_55F_67L_, Q9UKT9] | -2.55 | -2.86 | -1.76 | -1.75 |
| FFCNQCGRSFTQKGNLLRHIKL [46F_47F_49N_50Q_52G_53R_54S_55F_67L_, Q9UKT9] | -2.31 | -2.35 | -2.54 | -2.53 |
| FYCDQCGAEFTQKGNLLRHIKL [46F_47Y_49D_50Q_52G_53A_54E_55F_67L_, Q9UKT9] | -1.15 | -2.26 | -1.96 | -3.08 |
| FNCPICGHAFTQKGNLLRHIKL [46F_47N_49P_50I_52G_53H_54A_55F_67L_, Q9UKT9] | -1.92 | -2.91 | -2.41 | -1.74 |
| FWCPICGAEFTQKGNLLRHIKL [46F_47W_49P_50I_52G_53A_54E_55F_67L_, Q9UKT9] | 2.47 | 2.5 | 1.96 | 0.113 |
| FDCNQCGHAFTQKGNLLRHIKL [46F_47D_49N_50Q_52G_53H_54A_55F_67L_, Q9UKT9] | -2.71 | -2.67 | -2.47 | -2.94 |
| FKCDICGAEFTQKGNLLRHIKL [46F_47K_49D_50I_52G_53A_54E_55F_67L_, Q9UKT9] | -3.02 | -3.75 | -4.07 | -2.58 |
| FKCSVCGHVFTQKGNLLRHIKL [46F_47K_49S_50V_52G_53H_54V_55F_67L_, Q9UKT9] | -3.06 | -3.01 | -3.11 | -3.07 |
| FWCEQCGAQFTQKGNLLRHIKL [46F_47W_49E_50Q_52G_53A_54Q_55F_67L_, Q9UKT9] | 0.92 | 2.94 | 0.838 | -0.633 |
| FFCPICGACFTQKGNLLRHIKL [46F_47F_49P_50I_52G_53A_54C_55F_67L_, Q9UKT9] | 3.22 | 3.44 | 2.28 | 1.16 |
| FECPICGACFTQKGNLLRHIKL [46F_47E_49P_50I_52G_53A_54C_55F_67L_, Q9UKT9] | 0.233 | -0.321 | 2.66 | 2.94 |
| FGCPICGACFTQKGNLLRHIKL [46F_47G_49P_50I_52G_53A_54C_55F_67L_, Q9UKT9] | 3.9 | 2.82 | 2.74 | 1.24 |
| FRCPICGACFTQKGNLLRHIKL [46F_47R_49P_50I_52G_53A_54C_55F_67L_, Q9UKT9] | -0.121 | 0.343 | 1.61 | 1.35 |
| FHCPICGACFTQKGNLLRHIKL [46F_47H_49P_50I_52G_53A_54C_55F_67L_, Q9UKT9] | 2.71 | 2.64 | 2.08 | 0.899 |
| FKCPICGACFTQKGNLLRHIKL [46F_47K_49P_50I_52G_53A_54C_55F_67L_, Q9UKT9] | -0.511 | -2.33 | -2.58 | -0.71 |
| LQCEICGFFCTQKGNLLRHIKL [46L_47Q_49E_50I_52G_53F_54F_55C_67L_, Q9UKT9] | -0.636 | -0.227 | 0.554 | 1.77 |
| FVCEICGRLFTQKGNLLRHIKL [46F_47V_49E_50I_52G_53R_54L_55F_67L_, Q9UKT9] | -1.71 | -1.28 | -0.137 | 0.207 |
| FMCNICGASFTQKGNLLRHIKL [46F_47M_49N_50I_52G_53A_54S_55F_67L_, Q9UKT9] | -0.622 | 0.367 | 2.22 | 0.902 |
| FQCNICGASFTQKGNLLRHIKL [46F_47Q_49N_50I_52G_53A_54S_55F_67L_, Q9UKT9] | 0.609 | 1.43 | 1.22 | 3.34 |
| FNCNICGASFTQKGNLLRHIKL [46F_47N_49N_50I_52G_53A_54S_55F_67L_, Q9UKT9] | 1.49 | 0.652 | 0.369 | -0.42 |
| FACNICGASFTQKGNLLRHIKL [46F_47A_49N_50I_52G_53A_54S_55F_67L_, Q9UKT9] | 2.29 | 2.03 | 0.254 | 0.112 |
| FWCNICGASFTQKGNLLRHIKL [46F_47W_49N_50I_52G_53A_54S_55F_67L_, Q9UKT9] | 2.6 | 3.54 | 1.69 | 0.481 |
| FYCNICGASFTQKGNLLRHIKL [46F_47Y_49N_50I_52G_53A_54S_55F_67L_, Q9UKT9] | 2.45 | 2.95 | 1.49 | -0.148 |
| FHCDVCGAFFTQKGNLLRHIKL [46F_47H_49D_50V_52G_53A_54F_55F_67L_, Q9UKT9] | -1.48 | -1.49 | -1.88 | -2.83 |
| FKCNICGAKFTQKGNLLRHIKL [46F_47K_49N_50I_52G_53A_54K_55F_67L_, Q9UKT9] | -2.4 | -3.54 | -2.58 | -2.17 |
| FRCSVCGHFFTQKGNLLRHIKL [46F_47R_49S_50V_52G_53H_54F_55F_67L_, Q9UKT9] | -2.15 | -2.33 | -2.44 | -1.78 |
